Sampled rows, rich in hits. Any-hit rate of the full collection: about 19%.
HT1080 IDH1KD tx: HT-1080 IDH1 knockdown cell toxicity (counter line). HT-1080 IDH1 knockdown viability, ATP luminescence, 48 h. Potency, µM (doses to about 46.1 µM), for inactives: top-dose activity, negative = toxicity, most hits filed as cytotoxic. 2% of 360,000 active;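 further: potency means the concentration at half of the fitted maximal effect; 0% = DMSO wells and -100% = cell-free medium wells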
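Assay cells: HT-1080 with IDH1 knockdown, 750 per well, RPMI/5% FBS. Exposure: 48 h at 37 °C following 2 h pre-incubation. Read: CellTiter-Glo luminescence; fitted concentration-response, curve class assigned.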
IL1B secr inh: inhibitors of inflammasome signaling (IL-1 beta secretion); THP-1 LPS/ATP IL-1B secretion, AlphaLISA, 16 h; stronger effect = lower value; activity change, % at 57.5 µM; 4.7% of 360,000 active; in the data active means activity change below about -50%; inconclusive means mostly about -30% to -49%
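THP-1 cells pretreated 1 hr with compounds (up to 57.5 uM final), then stimulated with LPS (250 ng/mL final) plus ATP (1.25 mM final); secreted IL-1B measured by AlphaLISA after 16 hr, decreased signal indicating inhibition.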
DT40 TDP1 CPT: DT40-hTDP1 cell growth loss with CPT; Potency, µM (doses to about 46.2 µM), inactives show top-dose activity change, negative = growth inhibition, hits mostly inhibitors; chicken DT40 Tdp1-/-;hTDP1 cells + 20 nM CPT, ATP luminescence, 48 h; 12% of 420,000 active; further: potency means the concentration at half of the fitted maximal effect; nearly all actives have a fitted effect of over 55% in size
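Chicken DT40 Tdp1-/- cells complemented with human TDP1, 400 cells/well, exposed to compounds plus 20 nM camptothecin for at least 48 h at 37 C; viability read as ATP content by CellTiter-Glo luminescence.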
HT1080-NT tox: kills 2HG-producing HT-1080-NT fibrosarcoma cells; HT-1080-NT fibrosarcoma viability, CellTiter-Glo ATP luminescence, 48 h; Potency, µM (series often up to 46.1 µM), without a hit: at the top dose activity, negative = less viability, hits mostly cytotoxic; 1.6% of 360,000 active; AID 686970;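 further: NT is the 2HG producing partner of a matched IDH1 knockdown line; potency means the concentration at half of the fitted maximal effect; 0% = DMSO-treated cells and -100% = media-only wells without cells; nearly all actives have a fitted effect of over 55% in size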
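Toxicity toward the 2HG-producing NT line was scored as %Activity, normalised to DMSO and no-cell wells, from CellTiter-Glo luminescence after 48 hours' treatment.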
ELG1 repair inh: blocks ELG1-dependent DNA repair in HEK293T cells; 2.3% of 330,000 active; AID 504467; Potency, µM (top dose mostly 46.1 µM), for inactives: at the highest dose activity change, negative = inhibition, most hits filed as inhibitors; HEK293T ELG1-luciferase reporter, luminescence, 16 h; DNA damage induced by 5-fluorouridine; further: potency means the concentration at half of the fitted maximal effect; nearly all actives have a fitted effect of over 55% in size
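Overnight (16 hr) co-exposure of 2,000 cells/well to 5-fluorouridine and compound at 37 °C preceded detection. Luciferase was quantified via ONE-Glo luminescence; loss of signal denotes inhibition.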
DT40 TDP1 no CPT: qHTS for Inhibitors of human tyrosyl-DNA phosphodiesterase 1 (TDP1): qHTS in cells in absence of CPT; DT40 Tdp1-/- hTDP1 cells, no CPT, ATP luminescence, 48 h; Potency, µM (doses to about 46.2 µM), inactives show at the top dose activity change, negative = growth inhibition, usual class: inhibitors; 15% of 420,000 active; further: potency means the concentration at half of the fitted maximal effect; nearly all actives have a fitted effect of over 55% in size
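Seeded 400 DT40-hTDP1 cells/well (vehicle DMSO, no 20 nM CPT); pinned compounds; ≥48 hr at 37 °C; CellTiter-Glo luminescence as viability measure.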
* = called active by the depositor; ? = inconclusive; . = not tested or not shown; [ ] = dose if it differs, or a comment. Unless noted, the call rests on the fitted dose curve; in most records, active means well fitted curve in the direction sought with a large enough effect; inconclusive means small, poorly fitted or top-dose-only effect, or another doubt; inactive means no such curve, though single readings can be large; an effect the other way counts as inactive or inconclusive. Unless noted, on the % scale 0 is the no-effect control and ±100 the full control effect.

SMILES	HT1080 IDH1KD tx	IL1B secr inh	DT40 TDP1 CPT	HT1080-NT tox	ELG1 repair inh	DT40 TDP1 no CPT
COc1cccc(-c2nc(SCC(=O)NC3CCCC3)c(-c3ccc(F)cc3)[nH]2)c1	.	.	?	.	.	21µM*
CCC(C)c1ccccc1OCCOCCN1CCCC1 (configuration not stated)	2%	-6	?	5%	-5%	?
O=C(N/N=C/c1sc(=O)n(Cc2ccc(Br)cc2)c1Cl)c1ccco1	-10%	-78*	?	-23%	-18%	?
CC(=O)c1ccccc1OCCn1nc(C(=O)O)c2ccccc2c1=O	-2%	28	-3%	-3%	16%	16µM*
CC(C)c1ccc([C@@H]2O[C@H](CCc3ccccc3)CC3=C2C(=O)OC(C)(C)O3)cc1	-19%	20	?	-5%	.	16µM*
CCOc1ccc(CCNC(=O)COC(=O)c2sccc2C)cc1OCC	4%	-1	?	3%	-28%	13µM*
CC(C)=CCc1cc([C@@H]2COc3c(ccc4c3C=CC(C)(C)O4)C2)c(O)cc1O	?	-51*	18µM*	?	.	?
COc1ccc(NC(=O)CSc2nc(-c3ccc(OC)cc3)[nH]c2-c2ccc(F)cc2)cc1	.	.	-7%	.	.	-2%
Cc1cccc(-n2c(N)cc(=O)nc2SCC(=O)Nc2ccccc2)c1	1%	-5	4%	-4%	13%	-8%
COc1ccc(NC(=S)N2CCN(C(=O)C3CCCO3)CC2)c(OC)c1 (configuration not stated)	4%	0	3%	3%	11%	-2%
Nc1cc(Cl)ccc1CN1C(=O)c2ccccc2C1=O	1%	16	?	?	.	?
CC(C)(C)c1cc(C(F)(F)F)n2ncc(-c3ccccc3)c2n1	-11%	35	-13%	-22%	-17%	?
COc1ccc(C)cc1Nc1n[n+](-c2ccccc2)c(-c2ccc(OC)c(OC)c2OC)s1	?	59	16µM*	?	-23%	18µM*
CCOC(=O)c1ccc(NC(=O)Cn2ncc(Cl)c(Cl)c2=O)cc1	4.6µM*	-100*	2.3µM*	16µM*	?	2.3µM*
Cc1ccc(S(=O)(=O)c2ccc(C)cc2)cc1	1%	-1	1%	6%	8%	-12%
COC(=O)c1[nH]c2ccccc2c1NC(=O)CN1CCCCCC1	-1%	15	?	-4%	?	?
Cc1cccc(CNC(=O)c2ccc3nc(Cc4ccccc4)oc3c2)c1	.	.	21µM*	.	.	23µM*
C(=N\Nc1ccccn1)/c1c[nH]c2ccccc12	-1%	-95*	?	0%	?	?
O=C(c1ccc(Cl)cc1)n1nc(-c2ccco2)nc1NCc1cccs1	.	.	-1%	.	.	-10%
CC(O)(c1ccccc1)c1nc(/C=C/c2ccccc2)cs1 (configuration not stated)	?	0	?	?	.	?
CC(=O)c1ccc(C(=O)Nc2sc3c(c2C(N)=O)CCN(Cc2ccccc2)C3)cc1	.	.	.	.	7%	.
CCn1cc(C(=O)NCCc2ccc(Cl)cc2)c(=O)c2cc(S(=O)(=O)N3CCOCC3)ccc21	.	.	7%	.	.	3%
COCCCNC(=O)Cn1c(=O)oc2cc(S(=O)(=O)N3CC(C)CC(C)C3)ccc21 (configuration not stated)	-3%	14	-29%	4%	-6%	-1%
C/C(=N\Nc1ccccc1)c1c(O)cc(C)oc1=O	12µM*	7	0%	?	?	10%
OCCN1CCN(c2nc(NCc3ccco3)c3ccccc3n2)CC1	-7%	-16	-26%	-8%	-4%	-14%
SMILES	HT1080 IDH1KD tx	IL1B secr inh	DT40 TDP1 CPT	HT1080-NT tox	ELG1 repair inh	DT40 TDP1 no CPT
CCCCC[C@H](C)N1C[C@H](COCc2ccccc2)Oc2cc(N3CC[C@H](N(C)C)C3)ccc2S1(=O)=O	21µM*	?	?	?	.	16µM*
Oc1ccccc1Nc1ncnc2c1oc1ccccc12	-6%	43	-21%	-17%	?	-29%
CCOC(=O)Cc1csc(NC(=O)Cn2cnc3c2c(=O)n(C)c(=O)n3C)n1	0%	13	16µM*	9%	5%	-80%
CCN(C[C@H]1N[C@@](Cc2ccccc2)(C(=O)OC)[C@H]2C(=O)N(Cc3ccccc3)C(=O)[C@@H]12)C(=O)COC	9%	11	8%	1%	9%	-11%
COc1ccccc1NC(=O)c1sc(-c2ccc(Cl)cc2)cc1N	.	.	?	.	.	18µM*
CCCc1ccc(NC(=O)C2CCN(c3cnccn3)CC2)cc1	?	-10	16µM*	-15%	9%	23µM*
Cc1nc2cnc(N3CCN(C)CC3)nc2n(C)c1=O	.	.	7%	.	.	4%
CCOC(=O)c1c(NC(=O)CSc2nc3ccccc3[nH]2)sc2c1CC(C)(C)NC2(C)C	5%	-51*	?	-2%	?	?
C[C@H](NC(=O)[C@@H]1CSC2c3ccccc3C(=O)N21)C(=O)NCc1c(F)cccc1Cl (some centres not stated)	0%	-3	?	-3%	-1%	?
Cc1cc(-c2ccc(C)c(S(=O)(=O)NCCN3CCC(C)CC3)c2)on1	-1%	0	?	-20%	17%	-21%
Cc1nc(Nc2ccccc2)c2oc3ccc(Cl)cc3c2n1	?	-4	?	?	?	23µM*
Nc1c(C(=O)NCCN2CCOCC2)c2nc3ccccc3nc2n1-c1ccc2c(c1)OCO2	-23%	-59*	?	?	?	?
